Measurements reported in PubChem BioAssay.

target: Neurogenic locus notch homolog protein 2 (Homo sapiens) (UniProt Q04721); assay: small molecules binding Notch2 protein – biochemical, small-molecule microarray, 635 nm fluorescence, stem cell growth factors, primary screen (AID 1073); conditions: higher = more signal
Sequence (Q04721 whole entry, looked up): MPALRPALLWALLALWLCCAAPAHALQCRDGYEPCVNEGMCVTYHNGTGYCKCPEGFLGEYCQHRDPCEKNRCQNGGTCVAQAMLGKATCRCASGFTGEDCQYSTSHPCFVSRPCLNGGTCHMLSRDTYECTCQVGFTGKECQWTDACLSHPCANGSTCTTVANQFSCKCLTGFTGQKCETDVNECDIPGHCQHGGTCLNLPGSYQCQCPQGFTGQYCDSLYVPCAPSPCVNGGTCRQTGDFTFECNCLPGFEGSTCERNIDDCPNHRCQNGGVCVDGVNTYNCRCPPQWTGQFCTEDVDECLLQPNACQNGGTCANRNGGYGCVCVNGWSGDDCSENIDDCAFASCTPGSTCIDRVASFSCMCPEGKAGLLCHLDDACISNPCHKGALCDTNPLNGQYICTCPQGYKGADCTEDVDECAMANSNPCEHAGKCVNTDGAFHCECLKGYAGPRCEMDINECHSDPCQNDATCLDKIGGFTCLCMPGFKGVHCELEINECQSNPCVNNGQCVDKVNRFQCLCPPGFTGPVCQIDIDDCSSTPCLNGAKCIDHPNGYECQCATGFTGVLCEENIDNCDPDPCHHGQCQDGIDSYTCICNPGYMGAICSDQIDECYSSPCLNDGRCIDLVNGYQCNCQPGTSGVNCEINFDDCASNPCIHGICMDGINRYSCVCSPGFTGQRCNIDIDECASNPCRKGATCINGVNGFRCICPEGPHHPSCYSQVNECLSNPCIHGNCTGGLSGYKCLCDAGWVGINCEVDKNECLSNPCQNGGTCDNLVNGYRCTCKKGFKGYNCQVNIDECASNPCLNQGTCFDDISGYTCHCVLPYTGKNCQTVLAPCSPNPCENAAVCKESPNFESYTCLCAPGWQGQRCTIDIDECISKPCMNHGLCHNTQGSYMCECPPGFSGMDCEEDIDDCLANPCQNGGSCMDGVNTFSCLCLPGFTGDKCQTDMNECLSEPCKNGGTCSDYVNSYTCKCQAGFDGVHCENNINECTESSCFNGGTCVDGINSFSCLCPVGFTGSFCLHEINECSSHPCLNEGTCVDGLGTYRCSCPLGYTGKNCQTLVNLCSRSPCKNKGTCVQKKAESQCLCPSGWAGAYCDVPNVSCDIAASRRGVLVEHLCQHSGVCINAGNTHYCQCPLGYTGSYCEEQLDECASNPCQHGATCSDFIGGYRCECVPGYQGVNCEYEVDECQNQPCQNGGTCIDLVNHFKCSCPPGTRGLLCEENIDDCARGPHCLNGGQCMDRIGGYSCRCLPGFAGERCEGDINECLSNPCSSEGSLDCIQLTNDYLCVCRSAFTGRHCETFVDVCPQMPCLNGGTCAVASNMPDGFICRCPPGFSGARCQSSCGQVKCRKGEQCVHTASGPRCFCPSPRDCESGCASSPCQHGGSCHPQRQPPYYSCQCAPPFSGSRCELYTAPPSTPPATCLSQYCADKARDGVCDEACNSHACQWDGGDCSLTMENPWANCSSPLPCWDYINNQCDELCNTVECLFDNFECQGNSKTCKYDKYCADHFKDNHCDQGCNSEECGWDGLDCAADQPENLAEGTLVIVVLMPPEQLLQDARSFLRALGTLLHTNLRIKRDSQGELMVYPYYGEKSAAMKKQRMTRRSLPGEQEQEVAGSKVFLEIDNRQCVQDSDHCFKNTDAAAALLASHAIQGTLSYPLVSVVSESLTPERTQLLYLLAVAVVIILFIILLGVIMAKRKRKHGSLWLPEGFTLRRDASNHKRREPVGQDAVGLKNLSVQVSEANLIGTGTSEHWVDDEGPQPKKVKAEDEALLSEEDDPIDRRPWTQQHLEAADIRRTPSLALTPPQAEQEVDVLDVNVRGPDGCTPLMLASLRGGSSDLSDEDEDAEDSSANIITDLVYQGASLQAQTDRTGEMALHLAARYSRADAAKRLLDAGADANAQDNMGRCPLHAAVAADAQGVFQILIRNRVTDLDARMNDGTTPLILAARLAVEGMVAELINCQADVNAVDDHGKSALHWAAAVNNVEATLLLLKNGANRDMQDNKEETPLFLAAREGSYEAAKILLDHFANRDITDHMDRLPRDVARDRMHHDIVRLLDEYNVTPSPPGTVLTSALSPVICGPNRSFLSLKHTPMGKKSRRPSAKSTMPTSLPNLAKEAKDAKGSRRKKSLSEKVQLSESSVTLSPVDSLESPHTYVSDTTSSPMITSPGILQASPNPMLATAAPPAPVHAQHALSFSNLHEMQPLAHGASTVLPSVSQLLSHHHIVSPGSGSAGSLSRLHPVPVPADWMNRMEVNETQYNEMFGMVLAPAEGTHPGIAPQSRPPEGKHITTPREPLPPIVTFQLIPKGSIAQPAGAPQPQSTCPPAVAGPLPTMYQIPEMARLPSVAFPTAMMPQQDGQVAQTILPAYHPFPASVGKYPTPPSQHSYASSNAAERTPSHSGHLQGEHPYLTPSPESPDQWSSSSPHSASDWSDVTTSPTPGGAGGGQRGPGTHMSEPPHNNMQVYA

Row | Structure (SMILES) | composite z-score
1 | COc1cc2c(cc1OC)CN(C(=O)[C@@H]1[C@H]3C(=O)O[C@H](c4ccccc4)[C@H](c4ccccc4)N3[C@H](c3ccc(OCCO)cc3)[C@@]13C(=O)Nc1ccc(C#CC4(O)CCCCCC4)cc13)CC2 | 1.14
2 | C=C(/C(=C/C[C@H](OC(C)=O)c1cccc(OCCO)c1)c1cnc2ccccc2c1)C(C)C | 1.56
3 | OCCCC1=CC(c2ccc(CN3CCCC3)cc2)N(Cc2sc3ccccc3c2Cl)CC1 (configuration not stated) | 0.72
4 | CCOC(=O)C[C@H]1[C@H](OC(=O)c2ccccc2-c2ccccc2)[C@@H](NC(=O)C2CCCCC2)c2cc(OCCCO)ccc2N1C(=O)Cc1ccc(OC)cc1 | 0.231
5 | CN1C(=O)C2C=CC(C(O)c3cccc4ccccc34)N(N3CCCCC3)C2C1=O (configuration not stated) | 1.48
6 | CC1=C([C@H](O)CCc2ccccc2)[C@H](CO)[C@@H]2C(=O)N(C)C(=O)[C@@H]2C1 | 0.451
7 | O=C1O[C@@H](c2ccccc2)[C@@H](c2ccccc2)N2[C@@H](c3ccc(OCCO)cc3)[C@]3(C(=O)Nc4ccccc43)[C@@H](C(=O)O)[C@H]12 | 0.381
8 | C=C(/C(=C/C[C@@H](OC(C)=O)c1cccc(OCCO)c1)c1cc(C(=O)OC)ccc1OC)C(C)C | -0.114
9 | CCOC(=O)C[C@H]1[C@H](OC(=O)c2cc3ccccc3oc2=O)[C@@H](NC(=O)c2ccc(-c3ccccc3)cc2)c2cc(OCCCO)ccc2N1C(=O)c1ccc2ccccc2n1 | 0.652
10 | CC[C@H]1C2=C3C(CC[C@H]4C(OCc5ccc(F)cc5C(F)(F)F)OC[C@](C)([C@@H]34)N(C(=O)OC(C)(C)C)C2)C(COC)C1COC (some centres not stated) | 0.84
11 | C=CCOC(=O)[C@H]1[C@@H]2C(=O)O[C@@H](c3ccccc3)[C@@H](c3ccccc3)N2[C@@H](c2ccc(OCCOC(=O)[C@H]3C[C@H]4C(=O)N[C@@H](CCCCNC(C)=O)C(=O)N4[C@H]3c3ccc(O)cc3)cc2)[C@]12C(=O)Nc1ccccc12 | 0.307
12 | [N-]=[N+]=Nc1ccccc1[C@@H]1OC(c2ccc(OCCCO)cc2)=N[C@]1(Cc1ccccc1)C(=O)NCC(O)CO (some centres not stated) | 0.138
13 | COc1ccc(C(O)C2C=CC3C(=O)N(c4ccccc4)C(=O)C3N2Nc2ccc([N+](=O)[O-])cc2)cc1 (configuration not stated) | 1.64
14 | O=C1OCC=C[C@H]2OC34C=CCN(Cn5nnc6ccccc65)C(=O)[C@H]3N(CCCO)C(=O)[C@@H]4[C@@H]12 (some centres not stated) | -1.04
15 | CCC[C@@H]1C[C@@]1(CCC)[C@@H](NC(=O)OCc1ccccc1)c1ccc(-c2ccccc2)cc1 | -0.527
16 | CC(C)(C)OC(=O)CC[C@@]1(C(=O)NCc2ccccc2)N=C(c2ccc(OCCCO)cc2)O[C@@H]1c1ccccc1N=[N+]=[N-] | 1.64
17 | COCCCNC(=O)[C@]1(CCS(=O)(=O)c2ccccc2)N=C(c2ccc(OCCCO)cc2)O[C@@H]1c1ccccc1CN=[N+]=[N-] | 1.63
18 | C=C(COC)/C(=C/C[C@H](OC(=O)c1ccncc1)c1ccccc1OCCO)c1cnc2ccccc2c1 | 1.34
19 | O=C(NCC(F)(F)F)[C@@H]1c2ccccc2C(=O)N(Cc2cc(F)cc(C(F)(F)F)c2)[C@H]1c1ccc(CO)cc1 | -1
20 | Cc1ccccc1C(O)C1C=CC2C(=O)N(C)C(=O)C2N1N(c1ccccc1)c1ccccc1 (configuration not stated) | 0.483
21 | COCCOC(=O)N1C(=O)[C@@]2(c3cc(C#CC4=CCCCC4)ccc31)[C@H](C(N)=O)[C@H]1C(=O)O[C@H](c3ccccc3)[C@H](c3ccccc3)N1[C@@H]2c1ccccc1OCCO | 1.07
22 | C[N+](C)(C)CCCCCCNC(=O)[C@H]1C[C@H]2C(=O)NCC(=O)N2[C@H]1c1ccc(O)cc1 | 0.0422
23 | O=C1OCC=C[C@H]2OC34C=CCN(Cc5ccccc5)C(=O)[C@H]3N(CCCCCCO)C(=O)[C@@H]4[C@@H]12 (some centres not stated) | -0.812
24 | COc1ccc(-c2nc(-c3ccccc3)c3c(c2C)CO[Si]3(C(C)C)C(C)C)cn1 | 0.296
25 | COCCOC(=O)N1C(=O)[C@@]2(c3cc(C#CC4(O)CCCCCC4)ccc31)[C@H](c1ccc(O)cc1)N1[C@H](c3ccccc3)[C@H](c3ccccc3)OC(=O)[C@H]1[C@@H]2C(=O)NC[C@H](O)c1ccccc1 | 1.29
26 | [N-]=[N+]=NCc1ccccc1C[C@@]1(C(=O)NCc2ccccc2)N=C(c2ccc(OCCCO)cc2)O[C@@H]1c1ccccc1N=[N+]=[N-] | 1.33
27 | [N-]=[N+]=NCc1ccccc1C[C@@]1(C(=O)N2CCOCC2)N=C(c2ccc(OCCCO)cc2)O[C@@H]1c1ccccc1 | 1.44
